# Laboratory results as given in publication PMC11006913.
# Where a chain is given by its changes, count along the chain named.
# How the values were obtained:
# Assay in all cases: PBM; 200 nM protein, PBS
# Settings in all cases: dsDNA, one strand shown
# NKX2-4 [1] = target: T1, NKX2-4 (Homo sapiens, UniProt Q9H2Z4 175-261, P217L)
# T1 sequence: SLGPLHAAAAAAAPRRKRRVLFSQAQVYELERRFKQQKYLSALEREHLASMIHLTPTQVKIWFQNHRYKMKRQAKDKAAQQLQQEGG
# NKX2-4 [2] = target: T2, NKX2-4 (Homo sapiens, UniProt Q9H2Z4 175-261, T231S)
# T2 sequence: T1 sequence with L43P, T57S
# NKX2-4 [3] = target: T3, NKX2-4 (Homo sapiens, UniProt Q9H2Z4 175-261)
# T3 sequence: T1 sequence with L43P
# NKX2-4 [4] = target: T4, NKX2-4 (Homo sapiens, UniProt Q9H2Z4 175-261, R246Q)
# T4 sequence: T1 sequence with L43P, R72Q
Sequence,binding signal (NKX2-4 [1]),binding signal (NKX2-4 [2]),binding signal (NKX2-4 [3]),binding signal (NKX2-4 [4])
CGGCGTTA,"9.81 upbm affinity estimate (log intensity, higher = more binding, comparable within an allelic series)","9.61 upbm affinity estimate (log intensity, higher = more binding, comparable within an allelic series)","9.82 upbm affinity estimate (log intensity, higher = more binding, comparable within an allelic series)","9.89 upbm affinity estimate (log intensity, higher = more binding, comparable within an allelic series)"
CCCGCAGG,"8.95 upbm affinity estimate (log intensity, higher = more binding, comparable within an allelic series)","8.81 upbm affinity estimate (log intensity, higher = more binding, comparable within an allelic series)","9.01 upbm affinity estimate (log intensity, higher = more binding, comparable within an allelic series)","8.96 upbm affinity estimate (log intensity, higher = more binding, comparable within an allelic series)"
AAACCCCC,"9.69 upbm affinity estimate (log intensity, higher = more binding, comparable within an allelic series)","9.77 upbm affinity estimate (log intensity, higher = more binding, comparable within an allelic series)","9.71 upbm affinity estimate (log intensity, higher = more binding, comparable within an allelic series)","9.65 upbm affinity estimate (log intensity, higher = more binding, comparable within an allelic series)"
CGGGTACG,"9.52 upbm affinity estimate (log intensity, higher = more binding, comparable within an allelic series)","9.68 upbm affinity estimate (log intensity, higher = more binding, comparable within an allelic series)","9.69 upbm affinity estimate (log intensity, higher = more binding, comparable within an allelic series)","9.6 upbm affinity estimate (log intensity, higher = more binding, comparable within an allelic series)"
ATACTTCA,"12.4 upbm affinity estimate (log intensity, higher = more binding, comparable within an allelic series)","12.8 upbm affinity estimate (log intensity, higher = more binding, comparable within an allelic series)","12.3 upbm affinity estimate (log intensity, higher = more binding, comparable within an allelic series)","12.8 upbm affinity estimate (log intensity, higher = more binding, comparable within an allelic series)"
GCGAGCCA,"9.74 upbm affinity estimate (log intensity, higher = more binding, comparable within an allelic series)","9.69 upbm affinity estimate (log intensity, higher = more binding, comparable within an allelic series)","9.69 upbm affinity estimate (log intensity, higher = more binding, comparable within an allelic series)","9.76 upbm affinity estimate (log intensity, higher = more binding, comparable within an allelic series)"
ATGAGTGG,"12.4 upbm affinity estimate (log intensity, higher = more binding, comparable within an allelic series)","12.8 upbm affinity estimate (log intensity, higher = more binding, comparable within an allelic series)","12.3 upbm affinity estimate (log intensity, higher = more binding, comparable within an allelic series)","12.8 upbm affinity estimate (log intensity, higher = more binding, comparable within an allelic series)"
GAAGAGTA,"11.9 upbm affinity estimate (log intensity, higher = more binding, comparable within an allelic series)","12.2 upbm affinity estimate (log intensity, higher = more binding, comparable within an allelic series)","11.7 upbm affinity estimate (log intensity, higher = more binding, comparable within an allelic series)","12.2 upbm affinity estimate (log intensity, higher = more binding, comparable within an allelic series)"
GCACTCGA,"12.5 upbm affinity estimate (log intensity, higher = more binding, comparable within an allelic series)","13 upbm affinity estimate (log intensity, higher = more binding, comparable within an allelic series)","12.5 upbm affinity estimate (log intensity, higher = more binding, comparable within an allelic series)","13.1 upbm affinity estimate (log intensity, higher = more binding, comparable within an allelic series)"
CGCGGCCC,"9.94 upbm affinity estimate (log intensity, higher = more binding, comparable within an allelic series)","9.93 upbm affinity estimate (log intensity, higher = more binding, comparable within an allelic series)","10 upbm affinity estimate (log intensity, higher = more binding, comparable within an allelic series)","9.94 upbm affinity estimate (log intensity, higher = more binding, comparable within an allelic series)"
GAGTGTCC,"11.9 upbm affinity estimate (log intensity, higher = more binding, comparable within an allelic series)","12.2 upbm affinity estimate (log intensity, higher = more binding, comparable within an allelic series)","11.8 upbm affinity estimate (log intensity, higher = more binding, comparable within an allelic series)","12.2 upbm affinity estimate (log intensity, higher = more binding, comparable within an allelic series)"
GCACTACA,"11.7 upbm affinity estimate (log intensity, higher = more binding, comparable within an allelic series)","11.7 upbm affinity estimate (log intensity, higher = more binding, comparable within an allelic series)","11.6 upbm affinity estimate (log intensity, higher = more binding, comparable within an allelic series)","11.9 upbm affinity estimate (log intensity, higher = more binding, comparable within an allelic series)"
AGTACTCA,"12.5 upbm affinity estimate (log intensity, higher = more binding, comparable within an allelic series)","12.9 upbm affinity estimate (log intensity, higher = more binding, comparable within an allelic series)","12.4 upbm affinity estimate (log intensity, higher = more binding, comparable within an allelic series)","12.9 upbm affinity estimate (log intensity, higher = more binding, comparable within an allelic series)"
CACTTTGA,"11.7 upbm affinity estimate (log intensity, higher = more binding, comparable within an allelic series)","12 upbm affinity estimate (log intensity, higher = more binding, comparable within an allelic series)","11.6 upbm affinity estimate (log intensity, higher = more binding, comparable within an allelic series)","12 upbm affinity estimate (log intensity, higher = more binding, comparable within an allelic series)"
ACCGCAAC,"9.55 upbm affinity estimate (log intensity, higher = more binding, comparable within an allelic series)","9.45 upbm affinity estimate (log intensity, higher = more binding, comparable within an allelic series)","9.49 upbm affinity estimate (log intensity, higher = more binding, comparable within an allelic series)","9.62 upbm affinity estimate (log intensity, higher = more binding, comparable within an allelic series)"
GCCCTTAA,"12 upbm affinity estimate (log intensity, higher = more binding, comparable within an allelic series)","12.3 upbm affinity estimate (log intensity, higher = more binding, comparable within an allelic series)","12 upbm affinity estimate (log intensity, higher = more binding, comparable within an allelic series)","12.2 upbm affinity estimate (log intensity, higher = more binding, comparable within an allelic series)"
CAAGAGGA,"12 upbm affinity estimate (log intensity, higher = more binding, comparable within an allelic series)","12.3 upbm affinity estimate (log intensity, higher = more binding, comparable within an allelic series)","12 upbm affinity estimate (log intensity, higher = more binding, comparable within an allelic series)","12.4 upbm affinity estimate (log intensity, higher = more binding, comparable within an allelic series)"
ATTCTTGA,"11.5 upbm affinity estimate (log intensity, higher = more binding, comparable within an allelic series)","11.7 upbm affinity estimate (log intensity, higher = more binding, comparable within an allelic series)","11.2 upbm affinity estimate (log intensity, higher = more binding, comparable within an allelic series)","11.7 upbm affinity estimate (log intensity, higher = more binding, comparable within an allelic series)"
